Assay results: paper PMC4552634, “A New Set of Chemical Starting Points with Plasmodium falciparum Transmission-Blocking Potential for Antimalarial Drug Discovery” (PLoS ONE, 2015)
The campaign covered roughly 13,000 compounds. About 3,200 (25%) showed an effect of 50% or more. This is one part of the list.

test system: P. falciparum stage V gametocytes; design: BacTiter-Glo ATP luminescence viability of purified stage V gametocytes in 384-well plates, per cent inhibition versus DMSO; conditions: 48 h, 5 µM; inhibitor

SMILES | % Inhibition
COc1ccc(C2CCN(CCCCNC(=O)c3ccc(NC(=O)c4ccc(Cl)cc4)cc3)CC2)c(OC)c1 [TCMDC-138254] | 47.57%
COc1cccc(CN2CCC(CCOC(c3ccccc3)c3ccccc3)CC2)c1O [TCMDC-136041] | -8.929%
CCCc1cc(N2CCC(N3CCCC3)CC2)nc(Nc2ccc(Cl)cc2)n1 [TCMDC-132386] | 18.02%
CCCN(CCC)C(=O)c1cc(C(=O)N[C@@H](Cc2ccccc2)[C@H](O)CNC2CC2)cc(N2CCCCS2(=O)=O)c1 [TCMDC-138892] | 8.102%
Cn1c(=N)cc(-c2ccc(Br)cc2)c2c(=O)[nH]c(N)nc21 [TCMDC-137743] | 6.431%
Cc1ccc2nc(C)cc(N/N=C/c3ccc([N+](=O)[O-])cc3)c2c1 [TCMDC-142070] | 109.1%
COc1ccccc1C(=O)C1CCCN(C(=O)c2ccccc2C(F)(F)F)C1 (stereo not shown) [TCMDC-124693] | -57%
N#Cc1ccc2c(c1)CCN(CCC1CCC(NC(=O)/C=C/c3nc4ccccc4s3)CC1)CC2 (stereo not drawn) [TCMDC-139686] | -32.82%
COc1ccc(CNCCc2cccs2)cc1-c1cccc(S(=O)(=O)NCCN2CCCC2)c1 [TCMDC-132479] | 91.1%
COc1ccc(-n2nc(C)c3c2NC(=O)CC3c2ccccc2OCc2ccccc2F)cc1 (stereo not shown) [TCMDC-124907] | 2.012%
CCn1cnc2c(N3CCCCS3(=O)=O)cc(C(=O)N[C@@H](Cc3ccccc3)[C@H](O)CNC3CCOCC3)cc21 [TCMDC-135662] | 16.67%
COc1nc(-n2ccc(=N)cc2)nc2ccccc12 [TCMDC-131303] | 8.489%
CCOC(=O)CN1Cc2cc(NCc3ccc4ccc5nc(C)[nH]c(=O)c5c4c3)ccc2C1=O [TCMDC-137815] | 10.92%
COc1cc(C2Nc3ccc4ccccc4c3C3=C2C(=O)CC(C)(C)C3)ccc1Oc1ccc([N+](=O)[O-])cc1C#N (stereo not drawn) [TCMDC-125717] | 30.01%
CC1CCCCN1CCCNc1nc(NCc2ccccc2)c2ccccc2n1 (stereo not shown) [TCMDC-137771] | 108.4%
CN(C)CCOc1ccc2c(c1)OC(C)(C)C=C2c1cccc2ccccc12 [TCMDC-131402] | -10.44%
CN(C)c1ccc(-c2ccc(C(=O)NC3CCN(Cc4ccccc4)CC3)s2)cc1 [TCMDC-134367] | 44.5%
Clc1cnc2ccc3c(c2c1CCN1CCC(NCc2cc4c(cn2)OCCO4)CC1)OCCO3 [TCMDC-134566] | 24.75%
COc1cccc(Cn2ccc3c4c(N)nc(N)nc4ccc32)c1 [TCMDC-137811] | 100%
FC(F)(F)c1ccccc1OCc1cc(-c2ccncc2)c(COc2ccccc2C(F)(F)F)cc1C1=CCNCC1 [TCMDC-134498] | 112.2%
Fc1ccc2nc(-c3cccc(-c4ccc(CN5CCN(c6ccncc6)CC5)cc4)c3)[nH]c2c1 [TCMDC-132918] | 89.6%
Cc1ccc(CCC(C)NCC(O)c2cccc(Cl)c2)cc1 (stereo not shown) [TCMDC-131436] | 13.72%
Cc1cccc(C(=O)NC(NC(=S)Nc2cc(Cl)ccc2Cl)C(Cl)(Cl)Cl)c1 (stereo not drawn) [TCMDC-124254] | -20.87%
O=C(Nc1cccc(CN2CCCN(Cc3ccc(O)cc3)CC2)c1)c1ccc(Br)cc1 [TCMDC-141883] | 15.8%
Cc1ccc(CN2CCN(c3cc4c(cc3Cl)CCN4C(=O)Cc3ccc(NC(=O)c4ccc(C(F)(F)F)cc4)cc3)CC2)cc1 [TCMDC-139509] | 28.44%

SMILES | % Inhibition
Cc1sc2ncnc(Sc3nnc(N)s3)c2c1C [TCMDC-124542] | 96.33%
Cn1cc(CN2CCC(OC(c3ccccc3)c3ccc(Cl)cc3)CC2)cn1 (stereo not shown) [TCMDC-136165] | 63.85%
CN1CCN(c2ccc(Nc3ccnc4ccc(-c5ccccc5)cc34)cc2)CC1 [TCMDC-123917] | -37.23%
COc1ccc(-c2ccc(NC(=O)c3ccc(Cl)cc3)cc2)cc1CN1CCCN(C)CC1 [TCMDC-132510] | 104.3%
Oc1ccc2[nH]c(-c3cccc(F)c3)nc2c1CN1CCC(O)(c2ccccc2)CC1 [TCMDC-136359] | -19.77%
CCN(CCCN1CCCCC1)c1cc(C)nc(Nc2cc(Cl)cc(Cl)c2)n1 [TCMDC-132455] | 8.984%
O=C(NCCCCN1CCC(c2cccc3ccccc23)CC1)c1ccc(NC(=O)c2ccc(Cl)cc2)cc1 [TCMDC-138340] | -11.24%
CC(C)c1ccc(CN2CCC(CNC(=O)c3cc(-c4cccc(F)c4)cs3)C2)cc1 (stereo not shown) [TCMDC-134437] | 107.7%
CC(=O)Nc1ccc(NC(=O)c2cc(-c3ccc(C)cc3O)n[nH]2)cc1 [TCMDC-125182] | 0.9116%
COc1ccc(Cn2ncc3c4c(N)nc(N)nc4ccc32)cc1OC [TCMDC-131934] | 49.54%
O=S(=O)(NC1CCN(c2ccnc3cc(Cl)ccc23)C1)c1cccc(F)c1 (stereo not shown) [TCMDC-133657] | -15.22%
CSc1c(CNCCCNc2cc(=O)c3ccccc3[nH]2)[nH]c2ccccc12 [TCMDC-140648] | -17.76%
O=C(NCc1ccc(C(=O)NCc2cccc3ccccc23)cc1)c1ccc(O)c(-c2ccc(Cl)c(Cl)c2)c1 [TCMDC-140878] | 23.84%
CN1CCN(c2ccc(Nc3ncc(Cl)c(Nc4cccnc4C(N)=O)n3)cc2)CC1 [TCMDC-134164] | -84.83%
Cc1ccccc1Cn1ccc2c3c(N)nc(N)nc3ccc21 [TCMDC-137812] | 70.17%
Cc1nc(-c2cccc(Nc3nccc(NCC(O)c4ccccc4C)n3)c2)cs1 (stereo not drawn) [TCMDC-136567] | -8.142%
COc1ccc(-c2cccc(NC(=O)c3cccc(C#N)c3)c2)cc1CN1CCC(O)CC1 [TCMDC-132626] | 84.74%
COC(=O)c1ccc(CC(C)NCC(O)c2cccc(Br)c2)cc1 (stereo not shown) [TCMDC-131437] | 10.23%
O=C(NCCCCCN1CCC(c2c[nH]c3ccccc23)CC1)Nc1ccc(Cl)cc1Cl [TCMDC-139166] | -62.24%
O=C(Cn1cc(C=C2SC(=NC3CCCC3)N(C3CCCC3)C2=O)c2ccccc21)N1CCCC1 [TCMDC-124810] | -5.018%
Cc1cc(-c2ccc(NC(=O)N3CCc4cc(Br)c(N5CCN(C)CC5)cc43)cc2)cc(C)n1 [TCMDC-139279] | 26.15%
Cc1c(C(=O)N(C)C)sc2c1c(=O)n(Cc1ccccc1)c(=O)n2CC(=O)Nc1ccccc1F [TCMDC-125279] | 4.453%
COc1ccc(CC2(c3ccc(F)cc3)N=C(N)N(CCCc3cccnc3)C2=O)cc1 (stereo not shown) [TCMDC-136541] | 12.34%
O=C(Nc1ccc(Cl)c(Cl)c1)N1CCC(NCc2cccc([N+](=O)[O-])c2)CC1 [TCMDC-141277] | 22.25%
CC(C)C[C@H](Nc1ccc(C#N)c2ccccc12)C(=O)N[C@@H]1CCCc2ccccc21 [TCMDC-136088] | 59.15%

SMILES | % Inhibition
CO/C(=C\C=C\c1cc2cc(Cl)c(Cl)cc2[nH]1)C(=O)NCCCCN1CCN(c2ccccc2OC)CC1 [TCMDC-139178] | -64.2%
CCCCCCN1CCCN(Cc2ccc(C(=O)Nc3ccc(CCC)cc3)cc2)CC1 [TCMDC-136424] | 9.552%
c1ccc(CN2CCC(NCc3ccccc3-c3cccc(CNC4CCCC4)c3)CC2)cc1 [TCMDC-140472] | 106.9%
CC(C)(C)C(=O)Nc1c(-c2cc(=O)oc3cc4c(cc23)CCC4)oc2ccccc12 [TCMDC-125081] | 76.3%
CN(CCCCCNC(=O)/C=C/c1ccc(Cl)c(Cl)c1)CCCCc1c[nH]c2ccccc12 [TCMDC-139328] | -28.14%
CC(C)CNC(=O)CN1C(=O)C(c2ccccc2)(c2ccccc2)N=C1N [TCMDC-137006] | -9.905%
FC(F)(F)c1ccc2nc(-c3cccc(-c4ccc(CNCc5ccccc5)cc4)c3)[nH]c2c1 [TCMDC-132712] | -50.86%
CCN(CC)CCN(Cc1ccc(-c2ccc(C(F)(F)F)cc2)cc1)C(=O)Cn1c(SCc2ccc(F)c(F)c2F)nc(=O)c2c1CCC2 [TCMDC-141063] | 82.6%
O=C(O)C(F)(F)F.c1cncc(CCNCc2ccc(-c3ccc(-c4nc5ccccc5[nH]4)s3)cc2)c1 [TCMDC-132876] | -17.55%
CN1CCC(C(=O)Nc2cccc(-c3ccc(-c4nc5ccccc5[nH]4)cc3)c2)CC1 [TCMDC-132186] | -0.3438%
COc1ccc(NC(=O)CSc2nc(-c3ccccc3Cl)ns2)cc1OC [TCMDC-125346] | 40.34%
O=C(/C=C/c1ccc(-c2nc3ccc(Cl)cc3[nH]2)cc1)NC1CCN(Cc2ccccc2)CC1 [TCMDC-140443] | 63%
COc1ccc(Nc2nc(NC3CCCC3)cc(-c3ccc(OC)cc3)n2)cc1 [TCMDC-133468] | -75.14%
Cc1cc2c(cc1C(F)(F)F)N(C(=O)Nc1cc(C(=O)NCCN(C)C)cc(C(F)(F)F)c1)CC2 [TCMDC-139884] | 20.84%
CCN(CC)CCNc1nc(C=Cc2ccc(Cl)cc2)nc2cc3ccccc3cc12 [TCMDC-125777] | 86.86%
COc1ccccc1CNC(=O)c1cc(C2CC2)nc2c1cnn2C(C)C [TCMDC-125250] | 49.1%
COc1ccc(Cn2c(Nc3cccc(C(F)(F)F)c3)nc3cc(C(=O)NCCN4CCCC4)cnc32)cc1Cl [TCMDC-138555] | 60.89%
CS(=O)(=O)CCNCc1cccc(-c2ccc3c(Nc4ccc(Oc5cccnc5)cc4)ccnc3c2)c1 [TCMDC-138488] | -52.67%
C=CCc1ccccc1OCC(O)CN(C1CCCCC1)C1CCCCC1 (stereo not drawn) [TCMDC-123906] | -42.05%
CCn1ncc2c(N3CCCC3=O)cc(C(=O)N[C@@H](Cc3ccccc3)[C@H](O)CNC(C)(C)c3cccc(C(F)(F)F)c3)cc21 [TCMDC-135064] | 21.85%
CNCc1ccc(-c2cccc(CNCc3ccc(-c4ccccc4)cc3)c2)c(C(=O)OC)c1 [TCMDC-139615] | 117.6%
COc1ccc2ncc(F)c(CCN3CC(O)C(CNCc4ccc5ccccc5c4)C3)c2n1 (stereo not shown) [TCMDC-136528] | 43.95%
FC(F)(F)c1ccc2nc(-c3ccc(-c4cccc(CN5CCCCC5)c4)cc3)[nH]c2c1 [TCMDC-133886] | -44.09%
